Eleven compounds from PubChem BioAssay (EPA / NIEHS) can be followed below.

Experiment [1] is described as follows: CCTE_Shafer_MEA_acute_burst_percentage_mean: CCTE's Neural Acute Assay for Percentage of Spikes in a Burst, Shafer Lab (AID 2284017).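 For AC50: curve fitted for loss of signal so potency reflects decreased burst percentage.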 In short, it runs like this: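 Primary rat cortical neurons on 48-well MEA plates, treated on DIV 13 or 15 at 0.03-40 uM. Spikes detected at 8x rms noise at 37C; percent change from 40-min baseline to 40-min post-dose recording, fitted versus DMSO.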

Experiment [2] is described as follows: CCTE_Shafer_MEA_acute_burst_percentage_std: CCTE's Neural Acute Assay for Standard Deviation of Burst Percentage, Shafer Lab (AID 2284018).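 Note: fitted in the negative direction so actives lower burst percentage SD.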 A digest of the protocol: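 Primary rat cortical neurons on 16-electrode MEA wells were recorded 40 min at baseline (DIV 13 or 15), then 40 min after compound (0.03-40 uM), at 37 C. Well value is SD across electrodes of spikes-in-bursts/total spikes; endpoint is percent change, DMSO-referenced.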

The nature of experiment [3]: CCTE_Shafer_MEA_acute_per_network_burst_spike_number_std: CCTE's Neural Acute Assay for Standard Deviation of Number of Spikes in a Network Burst, Shafer Lab (AID 2284020).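 Note: fitted for decrease in spike-number SD versus DMSO so actives lower it.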 A digest of the protocol:
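Primary rat cortical neurons on 48-well MEAs (16 electrodes/well) recorded at DIV 13 or 15: 40-min baseline, then 40 min with compound (0.03-40 uM), 37 C. Value is percent change in SD of spikes per network burst, relative to DMSO.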

Experiment [4] can be described thus: CCTE_Shafer_MEA_acute_per_network_burst_electrodes_number_mean: CCTE's Neural Acute Assay for Mean Number of Electrodes in a Network Burst, Shafer Lab (AID 2284021).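 Note: curves fitted for decreases only so hits reduce electrodes per burst.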 A digest of the protocol: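 Percent change from baseline in average electrode count per network burst, rat cortical cultures on 48-well MEAs; 40-min recordings each side of exposure, DIV 13 or 15; threshold 8x rms noise; DMSO as negative control.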

Experiment [5] in a line: CCTE_Shafer_MEA_acute_network_burst_percentage: CCTE's Neural Acute Assay for Percentage of Network Bursts, Shafer Lab (AID 2284022).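 Note: curves fitted for loss so actives lower network burst percentage.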 In short, it runs like this:
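On DIV 13 or 15, at least three wells of rat cortical neurons per compound are dosed at 0.03-40 uM. Spontaneous firing is detected at 8x rms noise for 40 min before and after dosing at 37 C. The percent change in network-burst spike share is reported.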

Experiment [6] is described as follows: CCTE_Shafer_MEA_acute_cross_correlation_area: CCTE's Neural Acute Assay for Area of Cross Correlation, Shafer Lab (AID 2284024).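 Note: area under pooled inter-electrode spike cross-correlation near zero lag as percent change from own baseline; curves fitted for loss of cross-correlation area so actives lower synchrony.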 In short, it runs like this: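 Extracellular recordings from cultured rat cortical neurons measure network synchrony as cross-correlation area; each well's post-compound value (0.03-40 uM, 40 min) is compared with its own 40 min baseline to give percent change.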

Experiment [7] can be described thus: CCTE_Shafer_MEA_acute_cross_correlation_HWHM: CCTE's Neural Acute Assay for Cross Correlation at Half Width at Half Maximum, Shafer Lab (AID 2284026).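 For outcome: spontaneous network firing of rat primary cortical neurons on multiwell microelectrode arrays.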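 Note: percent change per well from pre-dose baseline in spike cross-correlogram half width; hits are a decrease in cross-correlogram half width relative to DMSO.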 A digest of the protocol: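 Percent change in cross-correlogram half width at half maximum, narrower meaning more synchrony, was derived per well from paired 40-min recordings before and during exposure to 0.03-40 uM compound in rat cortical cultures at 37 C.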

Experiment [8] in a line: CCTE_Shafer_MEA_dev_per_burst_spike_percent: CCTE's Neural Network Formation Assay for Percent of Spikes in a Burst, Shafer Lab (AID 2284032).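 For AC50: fitted as a decrease in burst spike percentage below DMSO baseline.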 In short, it runs like this: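 Rat primary cortical neurons on 16-electrode MEA wells, dosed from plating day 0 for 12 days with renewal on DIV 5 and 9; spikes-in-bursts percentage averaged over bursting electrodes, collapsed as AUC across days 5, 7, 9, 12; loss direction versus DMSO.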

Experiment [9] in a line: CCTE_Shafer_MEA_dev_active_electrodes_number: CCTE's Neural Network Formation Assay for Number of Active Electrodes, Shafer Lab (AID 2284040; active = hit-call score of the fitted dose curve at least 0.9, where 1 is the maximum;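 for AC50: potency for loss of active electrodes versus DMSO so lower counts are hits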). In short, it runs like this: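 Primary rat cortical neurons on 16-electrode MEA wells, exposed from day 0 through day 12 with compound renewed at DIV 5 and 9 feeds. Active electrodes (mean firing ≥5 spikes/min) counted at DIV 5, 7, 9, 12; trapezoidal AUC across days, loss-of-signal versus DMSO.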

Experiment [10] can be described thus: CCTE_Shafer_MEA_dev_burst_rate: CCTE's Neural Network Formation Assay for Burst Rate, Shafer Lab (AID 2284042). A digest of the protocol: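 Primary rat cortical neurons on PEI-coated 48-well MEA plates (laminin added with cells at plating) (16 electrodes/well), exposed from plating to day 12, dosing renewed at DIV 5 and 9. Burst rate averaged over active electrodes, recorded DIV 5, 7, 9, 12, summarized as AUC; loss versus DMSO.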

Experiment [11] in a line: CCTE_Shafer_MEA_dev_bursting_electrodes_number: CCTE's Neural Network Formation Assay for Number of Bursting Electrodes, Shafer Lab (AID 2284043; active = hit-call score of the fitted dose curve at least 0.9, where 1 is the maximum;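 for AC50: potency is for loss of bursting electrodes relative to DMSO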). A digest of the protocol: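 Primary rat cortical neurons were cultured on PEI-coated 48-well MEA plates (16 electrodes/well) and exposed from plating through day 12, with compound renewed at feeds on DIV 5 and 9. Electrodes bursting ≥1 per 2 min were counted on DIV 5, 7, 9, 12; trapezoidal AUC taken.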

A short description of experiment [12]: CCTE_Deisenroth_AIME_384WELL_CTox_Inactive: Cytotoxicity Assessment (CTOX) in CCTE's 384-well Estrogen Receptor Transactivation Assay without AIME metabolic competence (metabolism negative), Deisenroth Lab (AID 2284039; active = hit-call score of the fitted dose curve at least 0.9, where 1 is the maximum;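 note: cell viability via live-cell protease substrate cleaved to fluorescent probe; cells exposed 24 h to medium preincubated 2 h with alginate-water beads without S9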). In short, it runs like this: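 VM7Luc4E2 cells, metabolism-negative arm: test chemicals (0.002–200 uM, 10 points) pre-incubated 2 h with alginate-water microspheres, then medium transferred to cells for 24 h. Viability read as protease-substrate cleavage to fluorescent probe; loss-of-signal, bidirectional fitting.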

In experiment [13] the target is Estrogen receptor (Homo sapiens) (UniProt P03372). Put plainly: CCTE_Deisenroth_AIME_96WELL_LUC_Active: CCTE's 96-well Estrogen Receptor Transactivation Assay with AIME metabolic competence (ERTA luciferase; metabolism positive), Deisenroth Lab (AID 2284023; active = hit-call score of the fitted dose curve at least 0.9, where 1 is the maximum). In short, it runs like this: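 Chemicals pre-incubated 2 h with alginate-immobilized phenobarbital/beta-naphthoflavone-induced male Sprague Dawley rat liver S9, then medium transferred to VM7Luc4E2 cells for 24 h luciferase read-out. 10-point series 0.002 - 200 uM; fitted relative to 17beta-estradiol.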
Chain of Estrogen receptor (Homo sapiens) (P03372 whole entry, looked up): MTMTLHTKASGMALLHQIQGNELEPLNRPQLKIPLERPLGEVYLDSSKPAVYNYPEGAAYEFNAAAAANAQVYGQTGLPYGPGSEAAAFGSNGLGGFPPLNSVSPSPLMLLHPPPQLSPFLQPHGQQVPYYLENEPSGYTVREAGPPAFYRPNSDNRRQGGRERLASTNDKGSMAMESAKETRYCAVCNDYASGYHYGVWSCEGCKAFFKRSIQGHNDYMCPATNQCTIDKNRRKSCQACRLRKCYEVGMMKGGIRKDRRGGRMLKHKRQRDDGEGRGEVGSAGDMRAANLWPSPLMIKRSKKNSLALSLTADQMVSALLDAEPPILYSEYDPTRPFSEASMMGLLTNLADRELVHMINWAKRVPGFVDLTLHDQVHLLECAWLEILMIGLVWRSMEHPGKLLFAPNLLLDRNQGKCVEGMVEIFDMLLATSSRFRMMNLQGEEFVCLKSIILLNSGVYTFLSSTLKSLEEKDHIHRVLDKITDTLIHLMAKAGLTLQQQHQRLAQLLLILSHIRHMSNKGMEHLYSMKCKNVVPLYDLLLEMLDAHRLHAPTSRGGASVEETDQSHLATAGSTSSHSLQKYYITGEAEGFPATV

The target is the same in experiment [14]. Put plainly: CCTE_Deisenroth_AIME_96WELL_LUC_Inactive: CCTE's 96-well Estrogen Receptor Transactivation Assay without AIME metabolic competence (ERTA luciferase; metabolism negative), Deisenroth Lab (AID 2284025; active = hit-call score of the fitted dose curve at least 0.9, where 1 is the maximum). A digest of the protocol:
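VM7Luc4E2 breast cells, luciferase read 24 h after dosing with medium pre-incubated 2 h on alginate-water lids (metabolism negative). 10-point series 0.002–200 uM, single technical replicate, n≥4; fit relative to 17beta-estradiol.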

Experiment [15] in a line: CCTE_Deisenroth_AIME_96WELL_CTox_Active: Cytotoxicity Assessment (CTOX) in CCTE's 96-well Estrogen Receptor Transactivation Assay with AIME metabolic competence (metabolism positive), Deisenroth Lab (AID 2284028; active = hit-call score of the fitted dose curve at least 0.9, where 1 is the maximum). In short, it runs like this:
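Chemicals (0.002–200 uM) were first incubated 2 h with alginate-immobilized phenobarbital/beta-naphthoflavone-induced male rat liver S9; conditioned medium then went onto VM7Luc4E2 cells for 24 h, with viability read by protease-substrate fluorescence, fitted bidirectionally.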

Experiment [16] can be described thus: CCTE_Deisenroth_AIME_96WELL_CTox_Inactive: Cytotoxicity Assessment (CTOX) in CCTE's 96-well Estrogen Receptor Transactivation Assay without AIME metabolic competence (metabolism negative), Deisenroth Lab (AID 2284029; active = hit-call score of the fitted dose curve at least 0.9, where 1 is the maximum). A digest of the protocol: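 Chemicals (0.002 - 200 uM, 10 points) incubated 2 h with alginate-water microspheres (no S9), then medium moved onto VM7Luc4E2 cells for 24 h. Viability by protease-substrate cleavage to fluorescent probe; bidirectional fitting.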

The nature of experiment [17]: CCTE_Deisenroth_AIME_384WELL_CTox_Active: Cytotoxicity Assessment (CTOX) in CCTE's 384-well Estrogen Receptor Transactivation Assay with AIME metabolic competence (metabolism positive), Deisenroth Lab (AID 2284037; active = hit-call score of the fitted dose curve at least 0.9, where 1 is the maximum;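 note: activity means signal loss indicating cell death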). In short, it runs like this:
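VM7Luc4E2 breast cells received medium pre-incubated 2 h with chemical over alginate microspheres holding induced male Sprague Dawley rat liver S9; viability read 24 h later by protease-substrate fluorescence. Loss of signal, bidirectional fit, 0.002–200 uM.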

Experiment [18] addresses Estrogen receptor (Homo sapiens) (UniProt P03372). The experiment can be described thus: CCTE_Deisenroth_AIME_384WELL_LUC_Inactive: CCTE's 384-well Estrogen Receptor Transactivation Assay without AIME metabolic competence (ERTA luciferase; metabolism negative), Deisenroth Lab (AID 2284038; active = hit-call score of the fitted dose curve at least 0.9, where 1 is the maximum;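 note: hits raise estrogen receptor luciferase signal so potencies reflect agonists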). A digest of the protocol:
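Metabolism-negative mode: chemicals (10-point, 0.002–200 uM) held 2 h with alginate-water microspheres, then conditioned medium applied to VM7Luc4E2 cells for 24 h. Luciferase induction referenced to 17beta-estradiol.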

For experiment [19] the target is unchanged. Put plainly: CCTE_Deisenroth_AIME_384WELL_LUC_Shift: CCTE's 384-well Estrogen Receptor Transactivation Assay with AIME metabolic competence data shift (ERTA luciferase; difference in metabolism positive and negative), Deisenroth Lab (AID 2284041).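 Note: shift is response with S9 minus without S9 so positive means metabolism raised ER signal.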 In short, it runs like this:
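Here, parent compounds undergo 2 h phase I metabolism by PB/BNF-induced rat S9 before 24 h transactivation in VM7Luc4E2 cells; the curve models S9-positive minus S9-negative response over a 10-point series.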

The target is the same in experiment [20]. Put plainly: CCTE_Deisenroth_AIME_384WELL_LUC_Active: CCTE's 384-well Estrogen Receptor Transactivation Assay with AIME metabolic competence (ERTA luciferase; metabolism positive), Deisenroth Lab (AID 2284030; active = hit-call score of the fitted dose curve at least 0.9, where 1 is the maximum). In short, it runs like this:
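Estrogenic luciferase signal in VM7Luc4E2 cells is measured at 24 hour, after chemicals have been preconditioned 2 hours with PB/BNF-induced rat hepatic S9 in alginate. Gain of signal is fitted relative to 17beta-estradiol, across 0.002 - 200 uM.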

Records with an inconclusive call do not appear. Where a structure was tested more than once in an assay, its records may differ in their call. The source made the active and inactive calls. Rule for the calls, unless noted: active = hit-call score of the fitted dose curve at least 0.9, where 1 is the maximum; inactive = score below 0.9.

Consider `OB(O)O`, for which the compound was classed as inactive in experiment [1], in [2], in experiment [3], in [4], in experiment [5] and in experiment [6]. Further, the compound was called inactive in experiment [7], in [8], in experiment [9], in experiment [10] and in experiment [11].

One may read the AC50 as the concentration giving half of the maximal activity seen. With `O=C(c1ccccc1)C1CCCCC1`, the results for the half-maximal activity concentration (AC50) in experiment [1] and in experiment [7] were 20 µM (active) and 8.12 µM (active), respectively. Further, the result in experiment [2], in experiment [3], in experiment [4], in experiment [5] and in experiment [6] was inactive.

Regarding `c1ccc(Nc2ccccc2)cc1`, the result in [12] was inactive.

Take `CCCN(CCC)c1c([N+](=O)[O-])cc(C(F)(F)F)c(N)c1[N+](=O)[O-]`: the outcome in experiment [1], in experiment [3], in experiment [4], in experiment [5], in experiment [6] and in experiment [7] was inactive. Moreover, in experiment [2], the AC50 is 31.1 µM (active).

Regarding `S=C(S)NCCNC(=S)S.[Mn+2].[S-]C([S-])=NCCN=C([S-])[S-].[Zn+2]`, the AC50 in experiment [8], in experiment [9] and in experiment [11] was 7.52 µM (active) throughout. For the same compound, the compound was called inactive in experiment [9], in [10] and in [11].

`S=C([S-])NCCNC(=S)[S-].[Mn+2]`: the result in experiment [8], in experiment [9] and in experiment [10] was inactive.

Turning to `CCCCC(CC)CN1C(=O)C2C3C=CC(C3)C2C1=O` (configuration not stated), the AC50 was 36 µM (active) in [1]; 30.3 µM (active) in [2]; 29.8 µM (active) in experiment [3]; 4.74 µM (active) in experiment [9]; 4.86 µM (active) in experiment [11]. Also, the outcome in experiment [4], in [5], in experiment [6], in experiment [7], in [8] and in experiment [10] was inactive.

With `C[C@]12CC[C@@H]3c4ccc(O)cc4C[C@@H](CCCCCCCCCS(=O)CCCC(F)(F)C(F)(F)F)[C@H]3[C@@H]1CC[C@@H]2O` (some centres not stated), the outcome in experiment [13] and in experiment [14] was inactive.

On to `CC(=O)S[C@@H]1CC2=CC(=O)CC[C@]2(C)[C@H]2CC[C@@]3(C)[C@@H](CC[C@@]34CCC(=O)O4)[C@H]12`, for which the call in experiment [13], in experiment [14] and in [15] was inactive. The AC50 in [16] was 127 µM (active).

For `C[C@]12C[C@H](O)[C@H]3[C@@H](CCC4=CC(=O)CC[C@@]43C)[C@@H]1CC[C@@H]2C(=O)CO`, the compound was called inactive in [13], in experiment [15], in [17], in [18] and in experiment [19]. Also, the AC50 in [14] was 0.000209 µM (active).

For the compound `CCSC(=O)N(CC(C)C)CC(C)C`, the compound was classed as inactive in experiment [20], in experiment [17], in experiment [18] and in experiment [19].
